Results filed as inconclusive are left out. Active and inactive are the calls of the source. The call rests on the fitted dose curve; in most records, active means well fitted inhibition curve with a large enough effect; inconclusive means small, poorly fitted or top-dose-only effect; inactive means no such curve, though single readings can be large or run the other way.
Target: Cytochrome P450 2D6 (Homo sapiens) (UniProt P10635)
Assay: qHTS Assay for Inhibitors and Substrates of Cytochrome P450 2D6 (AID 891); further: nearly all actives have a fitted effect of over 60% in size;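 on activity change, negative = inhibition: luciferin methyl ether substrate demethylated by CYP2D6 with NADPH regeneration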
Details: recombinant CYP2D6, luciferin-ME EGE luminescence; series mostly up to 57.1 µM; activity change, negative = inhibition: at the top concentration
In short: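 Human CYP2D6 (5 nM) with 30 uM Luciferin-ME EGE (at Km) in 100 mM KPO4, compound preincubated 10 min, then NADPH regeneration system for 60 min at room temperature. Luciferin read by luminescence; normalized to 1.43 uM quinidine.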
On the % scale 0 is the no-effect control and ±100 the full control effect; potency means the concentration at half of the fitted maximal effect.

Sequence of Cytochrome P450 2D6 (Homo sapiens) (P10635 whole entry, looked up): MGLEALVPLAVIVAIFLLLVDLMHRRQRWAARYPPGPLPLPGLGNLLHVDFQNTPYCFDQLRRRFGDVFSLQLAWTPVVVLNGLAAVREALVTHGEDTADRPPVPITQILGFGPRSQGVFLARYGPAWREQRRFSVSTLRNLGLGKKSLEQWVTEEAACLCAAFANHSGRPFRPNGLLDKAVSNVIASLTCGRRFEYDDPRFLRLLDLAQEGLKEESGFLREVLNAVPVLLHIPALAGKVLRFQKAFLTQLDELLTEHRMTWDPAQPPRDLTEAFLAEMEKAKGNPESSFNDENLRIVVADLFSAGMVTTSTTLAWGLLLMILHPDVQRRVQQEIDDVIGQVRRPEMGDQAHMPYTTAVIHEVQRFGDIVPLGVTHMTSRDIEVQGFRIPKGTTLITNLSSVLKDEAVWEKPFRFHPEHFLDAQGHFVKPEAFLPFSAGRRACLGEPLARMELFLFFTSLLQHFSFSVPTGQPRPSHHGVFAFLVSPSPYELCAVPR

Compound | activity change, negative = inhibition | Potency
C=C/C(=C\C)C[C@@H](CC(=O)N[C@@H](CCC(=O)O)CC(=O)O)NC(=O)[C@@H]1CNCC[C@H]1NC(=O)C[C@@H](NC(=O)C[C@H](Cc1ccccc1)NC(=O)[C@@H]1CCCC[C@H]1N)C(C)C | -1.17% (inactive) | 
NCCC[C@@H](CC(=O)N[C@@H]1CCCC[C@H]1C(=O)N[C@H](CC(=O)N[C@@H](CCC(=O)O)CC(=O)O)Cc1c[nH]c2ccccc12)NC(=O)C[C@H](Cc1ccccc1)NC(=O)[C@@H]1CCCC[C@H]1N | -4.72% (inactive) | 
NCCC[C@@H](CC(=O)N[C@@H]1CCNC[C@H]1C(=O)N[C@H](CC(=O)N[C@@H](CCC(=O)O)CC(=O)O)Cc1c[nH]c2ccccc12)NC(=O)C[C@H](Cc1ccccc1)NC(=O)[C@@H]1CCCC[C@H]1N | 0.681% (inactive) | 
CC(C)C[C@@H](CC(=O)N[C@H](CC(=O)N[C@@H]1CCCC[C@H]1C(=O)N[C@H](CC(=O)N[C@@H](CCC(=O)O)CC(=O)O)Cc1ccccc1)C(C)C)NC(=O)[C@@H]1CCCC[C@H]1N | -5.89% (inactive) | 
C=C(CO)[C@H]1Cc2c(ccc3c2O[C@H]2COc4cc(OC)c(OC)cc4[C@@H]2C3=O)O1 | -2.34% (inactive) | 
CC(C)C[C@@H](CC(=O)N[C@@H](CCC(=O)O)CC(=O)O)NC(=O)[C@@H]1CNCC[C@H]1NC(=O)C[C@H](CCCN)NC(=O)C[C@H](Cc1c[nH]c2ccccc12)NC(=O)[C@@H]1CNCC[C@H]1N | -9.43% (inactive) | 
COc1ccc(-c2coc3ccc(O[C@@H]4O[C@@H](COC(C)=O)[C@@H](OC(C)=O)[C@@H](OC(C)=O)[C@H]4OC(C)=O)c(OC(C)=O)c3c2=O)cc1 | 10.9% (inactive) | 
CC(C)[C@@H](CC(=O)N[C@@H]1CCCC[C@H]1C(=O)N[C@H](CC(=O)N[C@@H](CCC(=O)O)CC(=O)O)Cc1ccccc1)NC(=O)C[C@H](Cc1ccccc1)NC(=O)[C@@H]1CNCC[C@H]1N | -0.552% (inactive) | 
Clc1ccc(CO[C@@H](Cn2ccnc2)c2ccc(Cl)cc2Cl)cc1 |  | 0.199 µM (active)
NCCC[C@@H](CC(=O)N[C@@H]1CCCC[C@H]1C(=O)N[C@H](CC(=O)N[C@@H](CCC(=O)O)CC(=O)O)Cc1ccccc1)NC(=O)C[C@H](Cc1c[nH]c2ccccc12)NC(=O)[C@@H]1CCCC[C@H]1N | -9.35% (inactive) | 
CC(C)C[C@@H](CC(=O)N[C@H](CC(=O)N[C@@H]1CCCC[C@H]1C(=O)N[C@H](CC(=O)N[C@@H](CCC(=O)O)CC(=O)O)Cc1ccccc1)C(C)C)NC(=O)[C@@H]1CNCC[C@H]1N | -1.69% (inactive) | 
CC(C)[C@@H](CC(=O)N[C@@H]1CCCC[C@H]1C(=O)N[C@H](CC(=O)N[C@@H](CCC(=O)O)CC(=O)O)Cc1ccccc1)NC(=O)C[C@H](Cc1ccccc1)NC(=O)[C@@H]1CCCC[C@H]1N | -1.21% (inactive) | 
CC(C)C[C@@H](CC(=O)N[C@H](CC(=O)N[C@@H]1CCNC[C@H]1C(=O)N[C@H](CC(=O)N[C@@H](CCC(=O)O)CC(=O)O)Cc1c[nH]c2ccccc12)C(C)C)NC(=O)[C@@H]1CCCC[C@H]1N | 11.1% (inactive) | 
NCCC[C@@H](CC(=O)N[C@@H]1CCNC[C@H]1C(=O)N[C@H](CC(=O)N[C@@H](CCC(=O)O)CC(=O)O)Cc1ccccc1)NC(=O)C[C@H](Cc1c[nH]c2ccccc12)NC(=O)[C@@H]1CCCC[C@H]1N | -6.49% (inactive) | 
CC(C)C[C@@H](CC(=O)N[C@@H](CCC(=O)O)CC(=O)O)NC(=O)[C@@H]1CCCC[C@H]1NC(=O)C[C@@H](NC(=O)C[C@H](Cc1ccccc1)NC(=O)[C@@H]1CNCC[C@H]1N)C(C)C | -3.58% (inactive) | 
CC(C)C[C@@H](CC(=O)N[C@@H](CCCN)CC(=O)N[C@@H]1CCNC[C@H]1C(=O)N[C@H](CC(=O)N[C@@H](CCC(=O)O)CC(=O)O)Cc1c[nH]c2ccccc12)NC(=O)[C@@H]1CCCC[C@H]1N | -6.49% (inactive) | 
NCCC[C@@H](CC(=O)N[C@@H]1CCCC[C@H]1C(=O)N[C@H](CC(=O)N[C@@H](CCC(=O)O)CC(=O)O)Cc1ccccc1)NC(=O)C[C@H](Cc1c[nH]c2ccccc12)NC(=O)[C@@H]1CNCC[C@H]1N | -5.26% (inactive) | 
CC(C)C[C@@H](CC(=O)N[C@@H](CCCN)CC(=O)N[C@@H]1CCNC[C@H]1C(=O)N[C@H](CC(=O)N[C@@H](CCC(=O)O)CC(=O)O)Cc1ccccc1)NC(=O)[C@@H]1CNCC[C@H]1N | -10.2% (inactive) | 
CC(C)C[C@@H](CC(=O)N[C@@H](CCC(=O)O)CC(=O)O)NC(=O)[C@@H]1CCCC[C@H]1NC(=O)C[C@@H](NC(=O)C[C@H](Cc1c[nH]c2ccccc12)NC(=O)[C@@H]1CNCC[C@H]1N)C(C)C | 7.47% (inactive) | 
NCCC[C@@H](CC(=O)N[C@@H]1CCCC[C@H]1C(=O)N[C@H](CC(=O)N[C@@H](CCC(=O)O)CC(=O)O)Cc1ccccc1)NC(=O)C[C@H](Cc1ccccc1)NC(=O)[C@@H]1CNCC[C@H]1N | -8.2% (inactive) | 
NCCC[C@@H](CC(=O)N[C@@H]1CCNC[C@H]1C(=O)N[C@H](CC(=O)N[C@@H](CCC(=O)O)CC(=O)O)Cc1ccccc1)NC(=O)C[C@H](CO)NC(=O)[C@@H]1CNCC[C@H]1N | -8.91% (inactive) | 
O=C1C[C@H](c2ccccc2)Oc2cc(O)cc(O)c21 |  | 20 µM (active)
CC(C)C[C@@H](CC(=O)N[C@@H](CCC(=O)O)CC(=O)O)NC(=O)[C@@H]1CCCC[C@H]1NC(=O)C[C@H](CCCN)NC(=O)C[C@H](Cc1c[nH]c2ccccc12)NC(=O)[C@@H]1CCCC[C@H]1N | 3.54% (inactive) | 
CC(C)C[C@@H](CC(=O)N[C@@H](CCCN)CC(=O)N[C@@H]1CCNC[C@H]1C(=O)N[C@H](CC(=O)N[C@@H](CCC(=O)O)CC(=O)O)CC(C)C)NC(=O)[C@@H]1CCCC[C@H]1N | -5.58% (inactive) | 
CC(C)C[C@@H](CC(=O)N[C@@H](CCC(=O)O)CC(=O)O)NC(=O)[C@@H]1CNCC[C@H]1NC(=O)C[C@H](CCCN)NC(=O)C[C@H](Cc1c[nH]c2ccccc12)NC(=O)[C@@H]1CCCC[C@H]1N | -4.41% (inactive) | 
NCCC[C@@H](CC(=O)N[C@@H]1CCNC[C@H]1C(=O)N[C@H](CC(=O)N[C@@H](CCC(=O)O)CC(=O)O)Cc1ccccc1)NC(=O)C[C@H](Cc1ccccc1)NC(=O)[C@@H]1CCCC[C@H]1N | -4.05% (inactive) | 
